PubChem BioAssay (Tox21)
Inconclusive results are not listed. A call without a number means that no potency is given here. Active and inactive are the calls of the source. The call rests on the fitted dose curve; in most records, active means well fitted inhibition curve with a large enough effect in the repeat runs; inconclusive means weak or mixed curves; inactive means no such curve, though single readings can be large or run the other way.

target: Cytochrome P450 3A4 (Homo sapiens) (UniProt P08684); test: Cytochrome P450 Family 3 Subfamily A Member 4 (CYP3A4) small molecule antagonists: luciferase reporter qHTS assay (AID 1671201); conditions: P450-Glo CYP3A4 enzyme, luciferin luminescence, 1 h; series mostly up to 115 µM; further: nearly all actives have a fitted effect of over 50% in size
Source text: National Center for Advancing Translational Sciences [NCATS]
U.S. Environmental Protection Agency [EPA]
National Institutes of Environmental Health Sciences [NIEHS]
National Toxicology Program [NTP]
U.S. Food and Drug Administration [FDA]
Cytochrome P450 (CYP) enzymes are membrane-bound hemeproteins that play a key role in metabolism of drugs and xenobiotics. Evaluation of the effect of chemicals on CYP isozymes is useful to minimize the adverse drug reactions and toxicities in drug development process. Tox21 chemicals were tested for their effect on CYP enzyme activities by using P450-Glo (TM) screening systems (Promega Corporation, Madison, WI). These systems provide a luminescent method containing proluciferin substrates and are converted to luciferin products by CYP isozymes. The luciferin products formed are detected with a luciferin detection reagent, and the amount of light produced is proportional to CYP activity. P450-Glo (TM) CYP3A4 screening system (Catalog. No. V9910) was used to detect the compounds that interfere in CYP3A4 activity. The positive control compound used for CYP3A4 assay is ketoconazole (Sigma-Aldrich, St. Louis, MO).
Tox21 Assay Protocol Summary:
Two ul of enzyme-substrate mix was dispensed into medium binding white/solid 1536-well plates (Greiner Bio-One North America Inc., Monroe, NC) using a BioRaptr Flying Reagent Dispenser (FRD, Beckman Coulter, Brea, CA). Compounds dissolved in DMSO and positive control (ketoconazole) were transferred to the assay plates at 23 nl using a Pintool station (Wako, San Diego, CA). The assay plates were incubated at room temperature for 10 min. Then 2 ul of NADPH regeneration solution was added to each well of the assay plates using an FRD and incubated at room temperature for 1 h. The reaction was stopped by adding 4 ul of detection reagent using an FRD and after 20 min incubation at room temperature the luminescence signal was measured using a ViewLux plate reader (Perkin Elmer, Shelton, CT). Data were expressed as relative luminescence units.
Potency means the concentration at half of the fitted maximal effect.

Chain of Cytochrome P450 3A4 (Homo sapiens) (P08684 whole entry, looked up): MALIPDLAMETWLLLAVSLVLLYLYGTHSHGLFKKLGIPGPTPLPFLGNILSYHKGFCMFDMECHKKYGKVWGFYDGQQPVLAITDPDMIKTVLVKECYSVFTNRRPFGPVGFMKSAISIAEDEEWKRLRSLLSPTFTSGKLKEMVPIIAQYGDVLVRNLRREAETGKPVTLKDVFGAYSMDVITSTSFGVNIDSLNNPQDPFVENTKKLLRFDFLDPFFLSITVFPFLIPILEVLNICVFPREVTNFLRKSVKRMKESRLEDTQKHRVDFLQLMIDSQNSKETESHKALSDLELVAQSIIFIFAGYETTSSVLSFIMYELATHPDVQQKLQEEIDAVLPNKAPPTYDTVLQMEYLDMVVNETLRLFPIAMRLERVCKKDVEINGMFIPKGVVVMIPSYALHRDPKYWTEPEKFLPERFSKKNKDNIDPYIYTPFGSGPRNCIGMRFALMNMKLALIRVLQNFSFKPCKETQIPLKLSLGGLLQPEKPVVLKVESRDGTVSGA

SMILES	Potency
C=CC(=O)OC(C)(C)C	inactive
CCCC(=O)Cl	inactive
CC1(C)CCC(Cc2ccc(Cl)cc2)C1(O)Cn1cncn1 (stereo not given)	31.7 nM (active)
CCc1ccc(C(=O)NN(C(=O)c2cc(C)cc(C)c2)C(C)(C)C)cc1	5030 nM (active)
N#Cc1cc(I)c(O)c(I)c1	inactive
NNC(=O)c1cccnc1	2530 nM (active)
ClCC(Br)CBr (stereo not given)	inactive
BrCC(Br)C1CCC(Br)C(Br)C1 (stereo not given)	inactive
C[N+](C)(C)CCCl	inactive
CCOc1ccc(C(C)(C)COCc2cccc(Oc3ccccc3)c2)cc1	inactive
O=S1OC[C@@H]2[C@H](CO1)[C@]1(Cl)C(Cl)=C(Cl)[C@@]2(Cl)C1(Cl)Cl (stereo not given in full)	inactive
O=C(C(Cl)(Cl)Cl)C(Cl)(Cl)Cl	inactive
Cc1cc(=O)[nH]o1	inactive
O=[Se]=O	inactive
O=C(O)COc1ccc(Cl)cc1	inactive
CCOP(=S)(OCC)SCn1nnc2ccccc2c1=O	1590 nM (active)
CCCCC(O)(Cn1cncn1)c1ccc(Cl)cc1Cl (stereo not given)	126 nM (active)
CN1[C@@H]2CC[C@H]1CC(OC(=O)c1cc(Cl)cc(Cl)c1)C2 (stereo not given in full)	inactive
COC(N)=O	inactive
COc1cc(Cl)c(OC)cc1Cl	15900 nM (active)

SMILES	Potency
CC(C)(C)c1cc([N+](=O)[O-])cc([N+](=O)[O-])c1O	inactive
O=S(=O)(Cl)c1ccccc1	inactive
Cl/C=C\C[N+]12CN3CN(CN(C3)C1)C2	inactive
Clc1cccc2ccccc12	inactive
Cc1ccc2ccccc2c1	inactive
COC(=O)C(Br)CBr (stereo not given)	inactive
O=C=Nc1ccc(Cl)cc1	inactive
O=C(NC(=O)c1c(F)cccc1F)Nc1ccc(OC(F)(F)C(F)OC(F)(F)F)c(Cl)c1 (stereo not given)	inactive
O=Cc1ccc(Cl)cc1Cl	inactive
CNC(C)Cc1ccccc1OC (stereo not given)	inactive
NC(=O)CI	inactive
CC(O)(CS(=O)(=O)c1ccc(F)cc1)C(=O)Nc1ccc(C#N)c(C(F)(F)F)c1 (stereo not given)	2330 nM (active)
[CH3][Sn]([CH3])([Cl])[Cl]	inactive
BrCCCCBr	inactive
O=C(CBr)OCc1ccccc1	inactive
C[C@H]1CNCCc2ccc(Cl)cc21	inactive
COP(=S)(Oc1cc(Cl)c(Br)cc1Cl)c1ccccc1 (stereo not given)	7100 nM (active)
ClC=C(Cl)Cl	inactive
CC(c1ccc(O)cc1)(c1ccc(O)cc1)c1ccc(O)cc1	31700 nM (active)
CCOP(=O)(OCC)O/C(=C/Cl)c1ccc(Cl)cc1Cl	inactive
